# ± gives the standard deviation.
# What was measured:
# Details in all cases: modulator concentration 10 µM
# [1] = test system: RAW-Dual (murine macrophage reporter line); assay: NF-kB reporter (SEAP) activity fold change vs agonist alone; higher = enhanced NF-kB activity
# Method in brief: (§1)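 RAW-Dual murine macrophage reporter cells were seeded at 50 000 per well in 384-well plates and pre-incubated 1 hour at 37 °C with compound pin-transferred to 10 μM final. After 1 hour, a PRR agonist was added and cells incubated overnight. Supernatant NF-κB (SEAP, QUANTI-Blue, 620 nm absorbance) and IRF (Lucia luciferase, QUANTI-Luc, luminescence) signals were divided by the mean agonist-only control on the same plate to give fold change. Two replicate plates were averaged, with errors by propagation.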
# [2] = test system: RAW-Dual (murine macrophage reporter line); assay: IRF reporter (Lucia luciferase) activity fold change vs agonist alone; higher = enhanced IRF activity
# Method in brief: as §1
# [3] = test system: RAW-Dual (murine macrophage reporter line); assay: viability score (confluency relative to resting cells, overnight) (fraction); higher = more viable, active = viable (0.7 or more)
# Method in brief: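 RAW-Dual macrophages in 384-well plates were treated overnight with compound at 10 μM final. IncuCyte imaging recorded confluency, and IncuCyte software built two confluency masks across every imaged well. The viability score expresses confluency relative to resting cells and was judged against a cutoff, which a compound met only if both masks exceeded 70% of resting cells.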
# [4] = agonist: CpG ODN 1826 0.5 ug/mL
SMILES,"NF-kB reporter [1, 4]",NF-kB reporter ([1]; agonist: LPS 0.1 ug/mL),NF-kB reporter ([1]; agonist: MPLA […]),IRF reporter ([2]; agonist: 3'3'-cGAMP 10 ug/mL),IRF reporter ([2]; agonist: LPS 0.1 ug/mL),IRF reporter ([2]; agonist: MPLA […]),viability score [3]
COC(=O)c1ccc(-n2nnnc2SCC(=O)Nc2ccc(C)c(C)c2)cc1,0.529 ± 0.32,0.897 ± 0.057,0.98 ± 0.085,0.849 ± 0.063,1.14 ± 0.077,1.19 ± 0.15,1.02 (active)
COc1ccc2oc(=O)c(-c3csc(NC(=O)C=CC(=O)O)n3)cc2c1,1.09 ± 0.099,0.895 ± 0.086,0.985 ± 0.027,0.353 ± 0.017,0.938 ± 0.11,0.844 ± 0.13,0.959 (active)
CCOC(=O)C1=C(C)OC(N)=C(C#N)C1c1cc(C)c(OC)cc1C (centres undefined),0.925 ± 0.073,1.01 ± 0.11,0.898 ± 0.056,0.66 ± 0.11,0.987 ± 0.089,0.935 ± 0.17,1 (active)
O=C(Nc1ccc([N+](=O)[O-])cc1Cl)c1cccnc1,0.871 ± 0.26,0.96 ± 0.11,0.982 ± 0.16,0.958 ± 0.061,1.06 ± 0.23,1.33 ± 0.37,0.996 (active)
Cc1cc(OCCCOc2cccc3cccnc23)ccc1Cl,0.752 ± 0.06,1.02 ± 0.058,0.864 ± 0.052,0.998 ± 0.025,1.14 ± 0.18,1.03 ± 0.27,1 (active)
NC(=O)N1CCC(CC(=O)N2CCC([C@H]3c4ncc(Br)cc4CCc4cc(Cl)cc(Br)c43)CC2)CC1,0.342 ± 0.047,0.434 ± 0.12,0.615 ± 0.19,0.325 ± 0.012,0.889 ± 0.23,1.2 ± 0.17,0.0582 (inactive)
Cc1cnc(C(=O)O)c[n+]1[O-],1.09 ± 0.085,0.988 ± 0.074,1.03 ± 0.026,0.962 ± 0.069,0.966 ± 0.048,0.926 ± 0.11,1 (active)
CS(=O)(=O)O.N#CC1(c2ccc(NC(=O)c3cccnc3NCc3ccncc3)cc2)CCCC1,0.394 ± 0.03,0.69 ± 0.033,0.547 ± 0.052,0.396 ± 0.019,1 ± 0.074,0.99 ± 0.083,0.992 (active)
Cc1ccc2[nH]c3nc(C)cc(C)c3c(=O)c2c1,0.967 ± 0.16,1.08 ± 0.091,0.993 ± 0.12,1.01 ± 0.052,1.25 ± 0.25,1.31 ± 0.21,0.704 (active)
O=C(CCCN1C(=O)c2cccc3cccc(c23)C1=O)NCCO,1.04 ± 0.061,0.976 ± 0.078,0.963 ± 0.025,1 ± 0.072,1.12 ± 0.052,1.05 ± 0.1,0.995 (active)
C=CCn1c(-c2ccc(OC)cc2)cnc1SCC(=O)N1CCc2ccccc21,0.967 ± 0.12,1.06 ± 0.09,1.09 ± 0.18,0.927 ± 0.1,1.03 ± 0.062,0.962 ± 0.11,1 (active)
NS(=O)(=O)C#Cc1ccccc1,0.0641 ± 0.011,0.0588 ± 0.0047,0.159 ± 0.013,0.0153 ± 0.0016,0.0325 ± 0.0031,0.0392 ± 0.0098,0.7 (active)

# — the supplement of paper PMC10646978
